From PubChem
Rows were chosen to be rich in hits. Some 7.4% of all compounds tested hit in one or more screens of this group.
FLuc counter – inhibits or activates purified firefly luciferase, miR-21 counter-screen | P08659 | purified FLuc, Km substrates, luminescence inhibition | Potency, µM (series often up to 57.5 µM), hits mostly inhibitors | 360,000 tested, 6.9% active | AID 588342; further: nearly all actives have a fitted effect of over 55% in size
Target sequence (P08659 whole entry, looked up): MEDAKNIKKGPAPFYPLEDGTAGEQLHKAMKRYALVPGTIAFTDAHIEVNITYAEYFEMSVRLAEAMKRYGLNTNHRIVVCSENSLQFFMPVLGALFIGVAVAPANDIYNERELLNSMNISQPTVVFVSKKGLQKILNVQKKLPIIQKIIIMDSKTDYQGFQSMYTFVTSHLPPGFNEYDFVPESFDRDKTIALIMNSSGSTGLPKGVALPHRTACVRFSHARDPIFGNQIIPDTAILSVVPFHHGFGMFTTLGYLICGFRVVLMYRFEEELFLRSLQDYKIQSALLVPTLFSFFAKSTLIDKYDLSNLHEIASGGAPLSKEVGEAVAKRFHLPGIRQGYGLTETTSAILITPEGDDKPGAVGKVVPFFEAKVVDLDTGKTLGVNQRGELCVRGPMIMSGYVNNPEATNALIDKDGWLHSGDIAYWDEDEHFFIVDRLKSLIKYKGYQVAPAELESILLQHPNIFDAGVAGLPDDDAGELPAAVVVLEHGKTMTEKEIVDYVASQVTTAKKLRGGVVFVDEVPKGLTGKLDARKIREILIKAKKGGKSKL
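Purified P. pyralis luciferase (10nM final) with 10uM D-luciferin and 10uM ATP (Km levels) in 50mM Tris acetate pH 7.5, 10mM Mg acetate, 0.01% Tween-20, 0.05% BSA; qHTS 6-point titration, ~60 µM downward; luminescence read.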
NPC1 prom act – activates the NPC1 promoter; Huh7 NPC1 promoter luciferase reporter, 24 h; Potency, µM (highest dose often 9.22 µM), usual class: activators; 320,000 tested, 2.4% active; AID 485313; further: nearly all actives have a fitted effect of over 60% in size
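NPC1 promoter–luciferase Huh7 cells; 24 h compound; luminescence.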
Rab9 promoter act – activates the Rab9 promoter; Potency, µM (doses to about 9.22 µM), most hits filed as activators; AID 485297; Huh7 Rab9 promoter-luciferase reporter, luminescence, 24 h; 320,000 tested, 2.8% active; further: nearly all actives have a fitted effect of over 60% in size
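Quantitative HTS format; Huh7 Rab9-luciferase reporter cells (1500/well) receive compound 2 h post-plating, incubate 24 h at 37 °C, then get luciferase reagent for 10 min before luminescence reading.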
SMN2 splice up – increases expression of the SMN2 splice variant; HEK293 SMN2-luciferase splicing reporter, luminescence, 30-36 h; Potency, µM (titrated, usually from 46.1 µM), hits mostly activators; 210,000 tested, 2.8% active; AID 1458; further: nearly all actives have a fitted effect of over 55% in size
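HEK293 cells carry an SMN2 […]–luciferase reporter in which exon 7 inclusion puts luciferase in frame. Cells were plated 10-12 h before compound addition, then incubated 30-36 h at 37C. ONE-Glo luminescence was read; sodium butyrate at 4.5 mM final served as control.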
Luc counter – blocks Kinase-Glo luciferase, a counter-screen artifact; Q27757; Kinase-Glo luciferase, ATP luminescence, 8 min; Potency, µM (top dose mostly 38.3 µM), hits mostly inhibitors; 200,000 tested, 0.28% active; AID 1379; further: nearly all actives have a fitted effect of over 60% in size
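Compounds were added to a substrate mix at pH 7.2 (50 mM imidazole, 10 uM ATP, within the enzyme's linear range), followed by Kinase-Glo detection reagent; luminescence was measured after 8 minutes at ambient temperature.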
ELG1 genotoxic – induces genotoxicity in HEK293T cells with luciferase-tagged ELG1. AID 504466. HEK293T ELG1-luciferase reporter, luminescence, 16 h. Potency, µM (doses to about 46 µM), most hits filed as activators. 330,000 tested, 1.3% active; further: nearly all actives have a fitted effect of over 60% in size
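HEK293T cells expressing luciferase-tagged ELG1 were exposed to compound or DMSO vehicle for 16 hr at 37 °C and 5% CO2. Luciferase activity was then measured with ONE-Glo after 30 min at room temperature.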
Hits are given with their value; 0 = inactive; ? = inconclusive; - = no result shown. The call rests on the fitted dose curve; in most records, active means well fitted curve in the direction sought with a large enough effect; inconclusive means small, poorly fitted or top-dose-only effect, or another doubt; inactive means no such curve, though single readings can be large; an effect the other way counts as inactive or inconclusive.

SMILES	FLuc counter	NPC1 prom act	Rab9 promoter act	SMN2 splice up	Luc counter	ELG1 genotoxic
Fc1cc(F)c2nc(N3CCCCC3)sc2c1	15.1µM	?	0	?	?	?
COC(=O)Cc1ccc(NC(=O)c2ccc(C(C)(C)C)cc2)cc1	1.3µM	0	0	0	0	0
COc1ccc(CC2(CO)CCN(Cc3cccnc3)CC2)cc1	15µM	0	?	-	0	0
O=C1c2ccccc2S(=O)(=O)N1Cc1nnc(-c2ccccc2Br)o1	21µM	0	0	0	0	0
O=C(NCc1cc(F)ccc1F)C1CCC(=O)N(C2CCCCCC2)C1 (stereo not drawn)	?	0	?	-	-	?
CC(C)OC(=O)Cc1nc2sc(-c3ccccc3)cc2c(=O)[nH]1	17µM	?	4.5µM	-	-	?
O=C(Cc1ccccc1)Nc1ccc2c(c1)OC1(CCCC1)O2	4.78µM	2.51µM	2.51µM	-	-	?
CC(=O)Nc1nc(-c2ccc(Cl)cc2)ns1	11µM	?	4µM	?	0	0
CN(C)c1cccc(-c2nnc(SCCCC#N)o2)c1	6.75µM	3.16µM	2.24µM	11.2µM	0	?
CCS(=O)(=O)c1ccc2oc(SCC(=O)NC3CCCC(C)C3C)nc2c1 (stereo not drawn)	0	0	0	0	0	0
O=C(O)c1cc(-c2cccnc2)nc2ccc(Br)cc12	?	0	0	0	0	0
Brc1ccc(-c2nc(-c3ccncc3)no2)o1	?	?	?	?	0	18µM
O=C(NNC(=O)c1ccccc1F)c1ccc(-c2ccc(Cl)cc2)o1	?	0	0	-	-	0
Cc1occc1C(=O)Nc1nnc(-c2cccs2)s1	?	?	3.2µM	3.5µM	0	?
COc1cccc2c1nc(C)c1cc(C)oc12	21µM	0	0	?	0	?
CC(=O)Nc1nc(C)c(C(C)=O)s1	0	0	0	0	0	0
O=C(/C=C/c1ccco1)NC(=S)Nc1ccccn1	13µM	3.2µM	2.8µM	?	0	0
COc1cccc(/C=C/C(=O)c2ccc3c(c2)OCO3)c1OC	0.95µM	0	0	-	-	?
CN(Cc1ccc(C(F)(F)F)cc1)C(=O)C1CC(=O)N(Cc2ccco2)C1 (stereo not drawn)	-	-	-	-	-	0
O=C(Nc1sc2c(c1C(=O)O)CCCC2)c1cccc(Cl)c1	23.9µM	?	?	-	-	0
CCCN(C(=O)CSc1n[nH]c(-c2ccc(OC)cc2)n1)c1c(N)n(Cc2ccccc2)c(=O)[nH]c1=O	11µM	0	0	-	-	0
COCC(=O)Nc1c(C(=O)Nc2ccc3c(c2)OCCO3)oc2ccccc12	-	1.41µM	1.12µM	7.94µM	0	0
O=C(NCCO)c1cc2c(s1)CCC2	0	0	0	0	0	0
CCOc1ccc(NC(=O)C(=O)NCCN2CCN(S(=O)(=O)c3ccc(C)cc3)CC2)cc1	0	0	0	-	-	0
Cc1cc(C(=O)CSc2nnnn2-c2ccc(O)cc2)c(C)n1C	?	0	0	0	0	0
SMILES	FLuc counter	NPC1 prom act	Rab9 promoter act	SMN2 splice up	Luc counter	ELG1 genotoxic
COc1cc(OC)c(NC(=O)CSCc2nc(-c3ccc(OC)c(OC)c3)no2)cc1Cl	0	-	-	-	-	-
COc1cccc(-c2c(C(=O)N/N=C/c3ccco3)nnn2-c2nonc2N)c1	0	0	0	-	-	0
CC(C)(C)c1ccc(C(=O)N/C(N)=N/c2nc3ccccc3o2)cc1	?	0	0	0	0	0
Nc1cccc(NP(=O)(c2ccccc2)c2ccccc2)c1	0	0	0	-	-	0
COc1ccc(/C=C/C(=O)c2ccccc2O)cc1CN1CCOCC1	0	0	0	0	0	0
O=C(c1ccccc1Cl)N1CCN(S(=O)(=O)c2cccs2)CC1	0	0	0	-	-	0
CC(C)c1ccc2c(c1)[C@H]1OCC[C@H]1[C@@H](c1cccs1)N2	9.5µM	0	0	0	0	0
C/C(=N\NC(=O)CNc1ccc(F)cc1)c1cc2ccccc2o1	?	0	0	0	0	0
O=Cc1c(-c2ccc(F)cc2)nc2ccccn12	0	0	0	0	0	0
O/C(=C\c1ccc2ccccc2n1)c1ccncc1	2.39µM	2.51µM	1.41µM	-	-	?
Cc1ccc2nc(-c3ccc(Cl)c(NC(=O)COc4ccc(C(C)C)cc4)c3)oc2c1	11µM	-	-	0	-	-
COc1ccccc1NC(=O)COC(=O)C12CC3CC(CC(Cl)(C3)C1)C2	15µM	0	0	0	0	0
CCOC(=O)Cc1csc(NC(=O)/C=C\c2ccccc2Cl)n1	1.5µM	0	?	-	0	0
N#Cc1ccccc1NC(=O)COC(=O)CN1C(=O)C2CCCCC2C1=O (stereo not drawn)	-	-	-	-	-	0
Oc1ccc(/C=N/Nc2ncc(Br)cn2)c(O)c1	10.7µM	?	?	0	0	14.6µM
O=C(NC1=NCCS1)c1ccc(-c2ccc(Cl)cc2)o1	1.9µM	2µM	2µM	12.6µM	0	2.06µM
COc1cccc(NC(=O)C2CCC(CNS(=O)(=O)c3cccc4cccnc34)CC2)c1 (stereo not drawn)	0	0	0	-	-	0
Cc1cc2nc(N3CCN(C(=O)c4ccco4)CC3)sc2cc1C	6.01µM	2.51µM	0.794µM	-	-	0
O=C(CSc1nc2c([nH]c3ccccc32)c(=O)n1-c1ccccc1)Nc1ccccc1F	0	-	-	-	-	-
Cc1ccc(-c2noc(-c3ccccc3C(=O)N3CCCC3)n2)cc1	24µM	0	0	0	0	?
Cc1ccc(/C=N/Nc2ccccn2)s1	11µM	?	?	-	-	?
COc1ccccc1OCCCC(=O)Nc1nccs1	12µM	?	2.2µM	-	0	?
O=C(Nc1ccc(OCc2ccccc2)cc1)c1cccs1	16.9µM	2.82µM	4.47µM	-	-	?
Fc1ccc2nc(N3CCCC3)sc2c1	12µM	2.24µM	?	12.6µM	0	?
COCC(=O)Nc1cc(Cl)ccc1C	0	0	0	0	0	0
SMILES	FLuc counter	NPC1 prom act	Rab9 promoter act	SMN2 splice up	Luc counter	ELG1 genotoxic
COC(=O)c1ccc2[nH]c(C)cc(=O)c2c1	0	0	0	0	0	0
O=C(/C=C/c1ccco1)NC(=S)Nc1ccccc1O	?	?	4µM	?	0	0
O=C(CSc1cnc2ccccc2n1)c1ccc(F)cc1	4.8µM	3.2µM	3.2µM	11µM	0	?
CCc1ccccc1OCC(=O)Nc1ccc(S(N)(=O)=O)cc1	0	0	0	35µM	0	0
O=C(Nc1cnn(Cc2ccc(Cl)cc2Cl)c1)c1noc2c1CCc1ccccc1-2	0	-	-	0	-	-
CN(C)Cc1c(C(=O)N/N=C/c2cccs2)nnn1-c1nonc1N	0	0	0	-	-	0
Cc1cc(-c2ccccc2)nc(N/N=C/c2ccccc2F)n1	11µM	?	?	-	-	0
